The values that follow come from PubChem BioAssay AID2716 (Broad Institute, 2010).

Several values for one entry are separate records, joined by “and”; a condition that tells them apart may be missing. Equal values may be shown once. About 3,300 (1%) of roughly 320,000 compounds were called active. The full list was thinned out, with actives kept by preference. A number with no mark means an inactive call.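 Rule for the calls: active = every valid replicate shows activation above 250% relative to neutral control wells; inactive = the rest, any valid replicate at or below 250%.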

The nature of the experiment: restored growth of temperature-sensitive Mot1-301 yeast – S. cerevisiae, ATP luminescence, 38.5C, SUMOylation pathway inhibitor project, primary screen (AID 2716).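 Note: OY570 slx delta 5 strain wells were the positive control but not used for scaling.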 The settings on record: S. cerevisiae Mot1-301 growth rescue, at 18.8 µM, hits give high values, percent above DMSO median, 100 means doubled.
`COC(=O)C1C(=O)CC(C)(O)C(C(=O)OC)C1c1ccc2c(c1)OCO2` (configuration not stated): the growth rescue is -11.2%.

Turning to `CCN(CCn1cccn1)C(=O)CC1C(=O)NCCN1Cc1cccc(OC)c1OC` (configuration not stated), the growth rescue was -10.6%.

Turning to `Nc1nc(SCc2cccc(Br)c2)n[nH]1`, the growth rescue was 332% (active).

Take `CCC(CC)c1nnc(NC(=O)C2CCN(C(=O)c3ccco3)CC2)s1`: the growth rescue was -12.8%.

Regarding `O=C(O)CC(CC(=O)N1CCOCC1)c1ccccc1` (configuration not stated), the growth rescue is -13.1%.

Take `Cc1ccc(OCC(=O)NC(C)c2ccccc2)cc1C` (configuration not stated): the growth rescue was -6.93%.

Regarding `Cc1cccc(NC(=S)N(CCN(C)C)C(C)c2ccco2)c1` (configuration not stated), the growth rescue is 58.7%.

Turning to `Cc1ccc(OC(=O)c2c(C)nn(-c3ccccc3)c2C)cc1`, the growth rescue was -15.1%.

On to `CCc1nccn1S(=O)(=O)c1cccc([N+](=O)[O-])c1`, for which the growth rescue is 1.13%.

Take `CCOC(=O)COc1ccc([N+](=O)[O-])cc1`: the growth rescue is 319%.

`NC(=O)c1cc(S(=O)(=O)N2CCCC2)ccc1OCc1ccc(F)cc1`: the growth rescue is 359% (active).

On to `COC(=O)C1CCN(CC(N)=O)CC1`, for which the growth rescue was -5.03%.

In the case of `O=C(c1ccc(F)cc1)c1c[nH]c(C(=O)NCc2cccnc2)c1`, the growth rescue is -16%.

Take `CCN(CC)c1ccc(C(=O)OCC(=O)c2ccco2)cc1`: the growth rescue was -12.1%.

For the compound `O=C1CCCN2N=C(SCC(=O)Nc3ccc(Br)cc3)SC2=N1`, the growth rescue is -5.37%.

Take `CC1CCN(S(=O)(=O)c2ccc3ncn(CC(=O)N(C)C4CCCCC4)c(=O)c3c2)CC1`: the growth rescue was -3.24%.

`N#CC(C#N)=CN=c1ccn(Cc2ccc(Cl)cc2Cl)cc1`: the growth rescue was 813% (active).

With `Oc1c(Cl)cc(Cl)c(Cl)c1Cc1c(O)c(Cl)cc(Cl)c1Cl`, the growth rescue was 482% (active) and 481% (active).

As to `O=C(CNS(=O)(=O)c1ccc2c(c1)OCCCO2)N1CCN(c2ccc(F)cc2)CC1`, the growth rescue was 10.2%.

As to `CCC(C)(C)NC(=O)C(c1ccc(OC)cc1)N(C(=O)CCC(=O)Nc1cc(C)on1)c1ccc(OC)cc1OC` (configuration not stated), the growth rescue is -19.3%.

For the compound `CCOc1ccc(Cn2c(SCCCCC#N)nc3c2c(=O)n(C)c(=O)n3C)cc1OCC`, the growth rescue was 395% (active).

As to `CN(c1ccccc1)S(=O)(=O)c1ccc(C(=O)N2CCN(c3ccccc3Cl)CC2)cc1`, the growth rescue is 19.5%.

With `COc1ccc(N(CC(=O)Nc2cccc3ccccc23)S(C)(=O)=O)c(OC)c1`, the growth rescue is 9.81%.

Regarding `CN(C)CCCN(Cc1cc2cc3c(cc2[nH]c1=O)OCCO3)C(=O)NC1CCCCC1`, the growth rescue was 4.3%.

As to `Clc1ccc(Nc2ccc3ccccc3n2)cc1`, the growth rescue was 30.7%.

As to `O=c1c2c(ncn1Cc1ccccc1)nc1n2CCC1`, the growth rescue was 490% (active).

For the compound `CCC1(CC)NC(=O)N(CC(=O)OCC(=O)Nc2ccc(C(F)(F)F)cc2)C1=O`, the growth rescue was 154%.

Consider `O=C(NCCCN1CCOCC1)c1cn(-c2ccccc2)nc1-c1ccc(F)cc1`, for which the growth rescue was -27.9%.

Take `CC1CCN(S(=O)(=O)c2ccc3[nH]c(=O)ccc3c2)CC1`: the growth rescue is 14.3%.

As for `O=C(COC(=O)c1ccc(N2CCCC2=O)cc1)c1ccc(OC(F)F)cc1`, the growth rescue is -26.3%.

In the case of `CO/N=C(\C(=O)N[C@@H]1C(=O)N2C(C(=O)O)=C(COC(C)=O)CS[C@H]12)c1csc(N)n1` (stereo in doubt), the growth rescue was -1.64% and 233%.

For `COC(=O)c1ccc2c(C(C)(C)O)c(C(C)(C)O)[nH]c2c1`, the growth rescue was 6.47%.

For the compound `Cc1ccc(S(=O)(=O)N2CCN(c3ccccc3)CC2)cc1C`, the growth rescue is 11.5%.

Turning to `Cc1nc2ccc(NC(=O)c3cccc(S(=O)(=O)N4CCOCC4)c3)cc2s1`, the growth rescue was -14.6%.

Turning to `C=CCC(Nc1ccccc1)c1cccc(OC)c1OC` (configuration not stated), the growth rescue was -16.1%.

`CN(NC(=O)c1ccccc1F)c1nc(C(F)(F)F)nc2ccccc12`: the growth rescue is 658% (active).

Turning to `Cc1nc2sc(C(c3ccco3)N3CCOCC3)c(O)n2n1` (configuration not stated), the growth rescue was 853% (active).

Turning to `COc1ccc(OC)c(-n2cc3c(=O)n(C)c(=O)n(C)c3c2)c1`, the growth rescue was 2.1%.

Take `CCOC(=O)C1CCN(C(=O)c2cccc(S(=O)(=O)N(CC)c3ccccc3)c2)CC1`: the growth rescue was -7.37%.

On to `O=C(COc1ccc2c3c(c(=O)oc2c1)CCC3)NC1CCCCC1`, for which the growth rescue was 5.16%.

Take `CN(C)C(=O)c1coc2nc3ccccc3nc12`: the growth rescue is 924% (active).

As for `CC1CN(C(=S)Nc2cccc(F)c2)CC(C)O1` (configuration not stated), the growth rescue was -11.7%.

As for `COC(=O)CCCC1=CC2=CC(=O)C(C)(OC(=O)c3cccs3)C(=O)C2=CN1CC(C)C` (configuration not stated), the growth rescue was 13.6%.

For `CCc1ccc(C(=O)COC(=O)c2ccco2)cc1`, the growth rescue was 2.04%.

Take `COc1c(C)cc(C(=O)C2CCCN(S(=O)(=O)c3c(C)noc3C)C2)cc1C` (configuration not stated): the growth rescue was -5.92%.

Consider `CCOC(=O)CCCCCC(=O)Nc1ccc2c(c1)CC(=O)N([C@@H](C)CO)C[C@H](C)[C@@H](CN(C)Cc1ccccc1)O2`, for which the growth rescue was -3.38%.

Take `COc1ccccc1/C=C/C(=O)NC(=S)N1CCOCC1`: the growth rescue is 413% (active).

With `Cc1cc(C(=O)N/N=C\C(Br)=C\c2ccccc2)c(C)o1`, the growth rescue is 558% (active).

With `O=C(Nc1ccccc1F)c1ccc2c(c1)OCO2`, the growth rescue is 3.63%.

In the case of `O=C(NN1C(=O)C2C3C=CC(C3)C2C1=O)c1ccco1` (configuration not stated), the growth rescue is -6.66%.

Consider `Cc1cc(Br)ccc1NC(=O)c1sc2ncn(CC(=O)N3CCN(c4ccccn4)CC3)c(=O)c2c1C`, for which the growth rescue was -24.4%.

`O=C(NCCc1nnc2ccc(SCC(=O)N3CCOCC3)nn12)c1ccccc1`: the growth rescue was -18.2%.

With `COc1ccc(NC(=O)CSc2ccc(-c3ccco3)nn2)c(OC)c1`, the growth rescue is -3.7%.

Take `CCNc1nc(N)nc(Oc2ccc(OCC)nn2)n1`: the growth rescue was 5.12%.

Turning to `CNC(=O)/C(C#N)=C/c1c(F)cccc1Cl`, the growth rescue is -36.4%.

For the compound `CC(C)(C)c1ccc(C(=O)NNC(=O)Cc2ccccc2)cc1`, the growth rescue is 10.6%.

Turning to `Cc1ccc(S(=O)(=O)NC(=O)N2CCCN(Cc3ccc(F)cc3)CC2)cc1`, the growth rescue was 290%.

Take `CCCc1cc(=S)n2c([nH]c3ccccc32)c1C#N`: the growth rescue is 490% (active).

Turning to `Cc1ccc(Nc2nc(CSc3nnnn3-c3ccccc3)cc(=O)[nH]2)cc1`, the growth rescue is 3.22%.

With `CCCC(=O)N(CCN1CCOCC1)c1nc2ccc(OCC)cc2s1`, the growth rescue is 371% (active).

For the compound `COc1ccnc2c1c(=O)n(Cc1cccc(F)c1)c(=O)n2C`, the growth rescue was 95.4%.

Take `CNC(=O)c1cccc2nc3ccccc3nc12`: the growth rescue is 16%.

As for `C=Cc1ccc(C(=O)N2CCCC(CCC(=O)N3CCN(c4ccccn4)CC3)C2)cc1` (configuration not stated), the growth rescue is -28.8%.

`O=C(COc1ccc(Cl)cc1)NCc1nnc(SCC(=O)NCC2CCCO2)o1` (configuration not stated): the growth rescue was 1.67%.

Take `CSc1ccc(S(=O)(=O)NC2CCCCC2)cc1`: the growth rescue is 5.7%.

`COc1ccc(CCNC(=O)CC2SC(=Nc3cc(C)cc(C)c3)NC2=O)cc1OC` (configuration not stated): the growth rescue was 308%.

Turning to `O=C(/C=C/c1cnc2ccccc2n1)NC1CCCCCC1`, the growth rescue is 26.5%.

With `CC(=O)N1CCN(S(=O)(=O)c2ccc(C)c([N+](=O)[O-])c2)C1C(C)C` (configuration not stated), the growth rescue was -18.3%.

As for `CCCNC(=O)CCn1cc(-c2ccc(OC)cc2)nc1CCN`, the growth rescue is -5.76%.

As for `C=C(Cl)COC(=O)C1C2C=CC(C2)C1C(=O)O` (configuration not stated), the growth rescue was 885% (active).

With `Cc1ccc(C)c(S(=O)(=O)n2cnc3ccccc32)c1`, the growth rescue is 439% (active).

Consider `Cc1cccc(-[n+]2c(-c3cccc(Br)c3)[nH]c3nc4ccccc4nc32)c1`, for which the growth rescue was 655% (active).

Consider `O=C(NNC(=O)c1ccc(-n2cncn2)c([N+](=O)[O-])c1)c1ccccc1`, for which the growth rescue is 126%.

Turning to `CN(CCO)c1ccc(/C=N/Nc2nncc3ccccc23)cc1`, the growth rescue was 20.6%.

For the compound `Cc1cccc(C(=O)Nc2ccccc2N2CCN(c3ccc(F)cc3)CC2)c1`, the growth rescue was 0.874%.

For the compound `COc1ccccc1C(=O)NCC(=O)OCC(=O)Nc1nnc(-c2ccccc2)o1`, the growth rescue is 0.619%.

Take `Cc1ccccc1N1CCN(CC(=O)NCc2ccc(Cl)cc2)CC1`: the growth rescue is 22%.

Turning to `CCN(CC)C(=O)C(=O)Nc1cccc(Br)c1`, the growth rescue is 1.06%.

In the case of `O=C(CCCCCN1C(=O)c2cccc3cccc(c23)C1=O)NCc1ccco1`, the growth rescue is -8.72%.

`O=C(Oc1ccccc1Cl)c1ccc(N2CCOCC2)c([N+](=O)[O-])c1`: the growth rescue was 334% (active).

On to `O=C(CCNC(=O)c1ccc(Br)cc1)NCCCc1ccccc1`, for which the growth rescue is 0.819%.

Turning to `N#CCCN1CCN(S(=O)(=O)c2ccc(S(=O)(=O)NC3CCCCC3)cc2)CC1`, the growth rescue was 111%.

Take `COc1ccc(CCNC(=O)CCC(=O)NC2CCCCC2)cc1OC`: the growth rescue is 26.5%.

As for `CC(C)c1cc(C(=O)O)n[nH]1`, the growth rescue is -2.94%.

In the case of `Cc1ccc(-n2c(SCC(=O)Nc3ccc4c(c3)OCO4)nnc2-c2ccccn2)cc1`, the growth rescue was -3.71%.

`O=C(OC1CCCCC1=O)c1cccc(S(=O)(=O)NCc2ccccc2)c1` (configuration not stated): the growth rescue was 12.9%.

For the compound `Cc1ccc2nc(-c3ccc(Br)cc3)cn2c1`, the growth rescue was -0.961%.

As to `Cc1ccccc1-c1nc(CS(=O)(=O)CC(=O)NC(C)c2ccccc2)c(C)o1` (configuration not stated), the growth rescue is 5.04%.

For `COc1ccc(-c2ccc(CCC(=O)O)n2NC(=O)c2ccc(C(C)(C)C)cc2)cc1`, the growth rescue was -8.8%.

In the case of `COc1ccc(N2C(=O)CC(Sc3n[nH]c(-c4ccc(C)cc4)n3)C2=O)cc1` (configuration not stated), the growth rescue was 257%.

Consider `COCCCN1C(=O)c2ccc(C(=O)Nc3ccc(OC)cc3OC)cc2C1=O`, for which the growth rescue was 994% (active).

With `Cc1ccc2c(c1)C(O)(CC(=O)c1cccc(-n3cccc3)c1)C(=O)N2` (configuration not stated), the growth rescue is -2.84%.
